# Results taken from PubChem BioAssay AID463173 (ICCB-Longwood Screening Facility, Harvard Medical School, 2010).
# In all, about 52,000 compounds went through this assay and about 4,300 (8.3%) were called active. Rule as the data show it: active = survival mostly below about 52% (no sharp cut-off); inactive = mostly above about 56%. This excerpt belongs to a sample that is enriched for actives.
# Test system: DeltatarO mutant
# Assay: growth inhibition of S. aureus wild type versus tarO mutant, primary screen, teichoic acid synthesis inhibitors, RN4220, OD600 (AID 463173)
# Conditions: OD600, 18 h, active compounds read low, screened at 18.75 µg/mL (by protocol)
row,SMILES,survival
1,CN(C)S(=O)(=O)c1ccc(NC(=O)CNCc2ccco2)cc1,97% (inactive)
2,N#CC1=C(N)Oc2c(c(=O)oc3ccccc23)C1,31% (active)
3,COc1ccc(C2CC(=O)c3c([nH]c(C(=O)OC4CCCCCC4)c3C)C2)cc1 (configuration not stated),79% (inactive)
4,Cc1ccc(-c2noc(-c3ccc(NCc4cccnc4)c([N+](=O)[O-])c3)n2)cc1,104% (inactive)
5,CC(C)NC(=O)Cn1c(SCC(=O)N2CCc3ccccc32)nc2ccccc21,97% (inactive)
6,Cc1cc2c(cc1NS(=O)(=O)c1ccc(NC(=O)CC(C)C)cc1)n(C)c(=O)c(=O)n2C,86% (inactive)
7,CC(=O)N1CCc2cc(CNS(=O)(=O)c3ccc(Cl)s3)ccc21,70% (inactive)
8,Cc1ccc(CCNC(=O)CCn2c(=O)c3cccn3c3ccc(F)cc32)cc1,39% (active)
9,COc1cc(Cl)ccc1OC(=O)c1cn(-c2ccccc2OC)c(=O)c2ccccc12,58% (inactive)
10,COc1ccccc1NC(=O)c1ccc(C)o1,61% (inactive)
11,Cc1ccc(CSCCC(=O)NCc2ccc(F)cc2Cl)cc1,118% (inactive)
12,Cc1sc(-n2c(C)cc(/C=C(\C#N)C(=O)NCc3ccco3)c2C)c(C#N)c1C,84% (inactive)
13,Cc1ccc(Cl)cc1N1CCN(C(=O)Cn2cnc3onc(-c4ccc(F)cc4)c3c2=O)CC1,75% (inactive)
14,O=C(NCc1ccccc1)c1cc2sccc2n1Cc1ccc(F)cc1,88% (inactive)
15,CC(=O)N1CCC2(CC1)OC(=O)C(C)=C2C(=O)NCc1ccc(Cl)cc1,58% (inactive)
16,Cc1cccc(Oc2nc3c(c(=O)n(C)c(=O)n3C)n2Cc2ccccc2)c1C,53% (inactive)
17,CCN(CC)C(=O)Cn1nnc2sc(-c3ccccc3)cc2c1=O,56% (inactive)
18,Cc1ccc(-n2nc3ccc(NC(=O)COc4ccccc4C)cc3n2)cc1,72% (inactive)
19,Cc1ccc(-n2ncc3c(N4CCN(C)CC4)ncnc32)cc1,81% (inactive)
20,CCC1CN(C(=O)N2CCC(C(=O)N3CCN(c4ccccc4F)CC3)CC2)c2ccccc2O1 (configuration not stated),97% (inactive)
21,Cn1c(=O)oc2cc(S(=O)(=O)CCC(=O)NCCc3ccccc3)ccc21,96% (inactive)
22,O=C(Nc1cc(F)ccc1F)c1cnn2c(C(F)F)cc(-c3ccccc3)nc12,130% (inactive)
23,O=C(NCCCN1CCOCC1)c1ccc2c(c1)N(Cc1ccccc1)C(=O)c1ccccc1S2,98% (inactive)

row,SMILES,survival
1,COc1ccc(C)cc1NC(=O)CSc1nc2ccccc2nc1N1CCOCC1,73% (inactive)
2,CCOC(=O)N1CCN(C(=O)c2c(C)nn(-c3cccc(C)c3)c2-n2cccc2)CC1,20% (active)
3,Cc1ccc(NC(=O)Cn2nnc3sc(-c4ccccc4)cc3c2=O)cc1Cl,52% (inactive)
4,CCc1ccc(NC(=O)CN(c2ccc(C)cc2)S(=O)(=O)c2c(C)nn(C)c2C)cc1,56% (inactive)
5,COc1ccc(-c2noc(CCC(=O)N(C)c3ccccc3C)n2)cc1,80% (inactive)
6,COc1ccc(NC(=O)c2c(C)oc3ccc(O)c(CN4CCCC4)c23)cc1Cl,80% (inactive)
7,O=C(NCc1ccc(F)cc1)c1ccc(NC(=O)N2CC3CCCN3c3ccccc32)cc1 (configuration not stated),113% (inactive)
8,Cc1ccc2c(c1)N(CCC(=O)NCc1ccccc1Cl)C(=O)CO2,40% (active)
9,Cc1nc(Oc2ccccc2C)c2oc3ccccc3c2n1,101% (inactive)
10,CCC(C)Sc1oc(-c2ccco2)nc1S(=O)(=O)c1ccc(Cl)cc1 (configuration not stated),49% (active)
11,O=C1c2oc3ccccc3c(=O)c2C(c2cccc(O)c2)N1Cc1ccc(F)cc1 (configuration not stated),77% (inactive)
12,COc1ccc(CNC(=O)c2cccn2-c2nnc(N3CCCC3)s2)c(OC)c1,91% (inactive)
13,CCN(CC)c1ccc2cc(-c3nc(-c4cccs4)no3)c(=O)oc2c1,83% (inactive)
14,CCN=C1S/C(=C\c2cn(CC(=O)NCCOC)c3ccccc23)C(=O)N1CC,95% (inactive)
15,O=C(Cn1c(=O)n2nc(-c3cccc(F)c3)nc2c2ccccc21)N1CCN(c2ccccc2F)CC1,116% (inactive)
16,CCc1ccccc1NC(=O)Cn1c(=O)nc(-c2ccccc2)c2ccccc21,90% (inactive)
17,Oc1c(C(c2ccccc2Cl)N2CCOCC2)sc2nc(-c3ccco3)nn12 (configuration not stated),0% (active)
18,Cc1ccc(-c2c(CN3CCN(c4cccc(C)c4C)CC3)csc2C)cc1,21% (active)
19,O=C(c1ccc(F)cc1F)N1CCC(c2noc(-c3ccc(S(=O)(=O)N4CCCC4)cc3)n2)CC1,97% (inactive)
20,O=C(NC1CCN(C(=O)Nc2cccc(F)c2)CC1)c1ccco1,88% (inactive)
21,O=C(Nc1ccc(F)cc1F)c1c2c(nc3ccccc13)C(=O)N(C1CCCCC1)C2,81% (inactive)
22,COc1ccc(NC(=O)c2c(NC(=O)c3ccc(Br)cc3)sc3c2CCCC3)cc1,169% (inactive)
23,CCc1ccccc1NC(=O)CCn1cccn1,135% (inactive)

row,SMILES,survival
1,CCOc1ccc(CC(=O)NCC(c2cccs2)S(=O)(=O)c2ccc(F)c(C)c2)cc1 (configuration not stated),67% (inactive)
2,COc1ccc(N(CC(C)C)S(=O)(=O)c2nnc(NC(=O)c3ccco3)s2)cc1,41% (active)
3,CCOc1ccccc1N1CC(c2nc3ccccc3n2CCCOc2ccc(OC)cc2)CC1=O (configuration not stated),78% (inactive)
4,Cc1cccc(C2C=C(c3ccc(C)c(C)c3)Nc3nnnn32)c1 (configuration not stated),6% (active)
5,Cc1cccc(N2CCN(S(=O)(=O)c3cn(C)c(C)n3)CC2)c1C,0% (active)
6,COC(=O)CC1Oc2ccc(C)cc2-n2cc(-c3ccc(F)cc3)nc21 (configuration not stated),56% (active)
7,Cc1nc(-c2cccc(NC(=O)Nc3ccccc3C(F)(F)F)c2)no1,130% (inactive)
8,COc1ccc(OC)c(CNC(=O)C2CCN(S(=O)(=O)c3cn(C)cn3)CC2)c1,83% (inactive)
9,O=C(O)C(=Cc1ccc(-c2cccc(C(F)(F)F)c2)o1)C(=O)O,65% (inactive)
10,COC(=O)c1sc(N)c(C#N)c1C,74% (inactive)
11,N#Cc1c(N)sc2c1CCCC2,103% (inactive)
12,Cc1ccc(NC(=O)CN2C(=O)CCc3cc(S(=O)(=O)N4CCOCC4)ccc32)cc1F,47% (active)
13,CCOC(=O)c1c(C)[nH]c(CCC(=O)NCc2ccc(N(C)C)cc2)c1C,83% (inactive)
14,CCOC(=O)c1c(C)oc2nc(C)nc(NCCc3ccc(SC)cc3)c12,83% (inactive)
15,CCOc1ccc(CCNC(=O)c2cc3sc(CC)cc3n2C)cc1OCC,55% (inactive)
16,Cc1nn(CCCC(=O)NCc2ccccc2)c(=O)c2cc3sccc3n12,76% (inactive)
17,CCCC1=Nc2cc(C(=O)NCCc3ccc(OC)cc3OC)ccc2Sc2ccccc21,99% (inactive)
18,CCOC(=O)c1ccc2nc(C)cc(Nc3ccc(OC(C)C)cc3)c2c1,133% (inactive)
19,COc1ccc(NC(=O)c2ccco2)cc1NC(=O)c1cc(OC)c(OC)c(OC)c1,71% (inactive)
20,COc1ccccc1CNC(=O)Cn1nc(C)c2nn(-c3ccc(Cl)cc3)c(C)c2c1=O,63% (inactive)
21,COC(=O)c1ccc2c(c1)N(CC(=O)Nc1ccc(C)cc1Cl)C(=O)c1ccccc1S2,76% (inactive)
22,CCc1cccc(C)c1NC(=O)CN1CCCN(Cc2ccc(C)cc2)S1(=O)=O,8% (active)
23,CCOc1cccc2cc(-c3nc4sc5c(c4c(=O)[nH]3)CCC(C(C)(C)C)C5)c(=O)oc12 (configuration not stated),79% (inactive)

row,SMILES,survival
1,O=C(NC1CCCC1)C(c1ccccc1)N(C(=O)c1ccco1)C1CCCC1 (configuration not stated),79% (inactive)
2,COc1ccccc1N1CCN(S(=O)(=O)c2c(C)sc3ncn(CC(=O)N(C)c4ccc(C(C)C)cc4)c(=O)c23)CC1,67% (inactive)
3,Cc1ccc(C)c(NC(=O)Cn2cc(S(=O)(=O)c3ccc(F)cc3)c(=O)c3cc(F)ccc32)c1,87% (inactive)
4,O=C(c1cnc2cc(-c3ccccc3)nn2c1)c1cc([N+](=O)[O-])ccc1O,9% (active)
5,COc1ccccc1NC(=O)CSc1ccc(-c2sc(C)nc2C)nn1,92% (inactive)
6,O=C(Cc1csc2ccccc12)NCc1ccc(F)cc1,71% (inactive)
7,COc1ccc(-n2nc(C)c3c(C(F)(F)F)cc(-c4cccnc4)nc32)cc1,56% (inactive)
8,Cc1oc(-c2ccc(C(=O)Nc3ccccc3F)cc2)nc1COc1ccccc1,94% (inactive)
9,Cc1cc(Nc2ccccc2Cl)n2nc(-c3ccco3)nc2n1,88% (inactive)
10,COC(=O)c1ccc(NS(=O)(=O)c2c(C)nc3sccn3c2=O)cc1,72% (active)
11,CCOC(=O)c1c(Nc2ccc(F)cc2)nnc(-c2ccccc2)c1-c1ccccc1,-3% (active)
12,CCOC(=O)c1cnc2ccc(OCC)cc2c1Nc1ccc(OCc2ccccc2Cl)cc1,9% (active)
13,CCOc1cc(C2C(C(=O)OC)=C(C)NC3=C2C(=O)c2ccccc23)cc(Br)c1OCC (configuration not stated),47% (inactive)
14,Cc1ccc(-c2nnc(Nc3cccc(Cl)c3)c3ccccc23)cc1S(=O)(=O)N1CCN(C)CC1,87% (inactive)
15,Cc1ccc(-n2c(=O)[nH]c3cc(C(=O)NCc4ccccc4)ccc3c2=O)cc1,102% (inactive)
16,COc1ccc(Cl)cc1NC(=O)NCCn1c(=O)oc2ccc(C)cc21,46% (active)
17,Cc1ccc(S(=O)(=O)NCCSc2nnnn2-c2ccc(Cl)c(C(=O)O)c2)cc1,138% (inactive)
18,Cc1ccc(CCNC(=O)C2COc3ccccc3C2)cc1 (configuration not stated),74% (inactive)
19,CCOC(=O)c1c(C)[nH]c(C)c1S(=O)(=O)NCC(=O)Nc1ccc(C)cc1C,72% (inactive)
20,Cc1c(C)n(Cc2ccccc2)c2ccc(C(=O)N3CCN(c4ccccc4F)CC3)cc12,80% (inactive)
21,CCOc1ccc(OCC)c(NC(=O)c2csc3c2CCCC3)c1,-2% (active)
22,O=C(NCCCN1CCN(c2ccc(F)cc2)CC1)c1cnn(-c2ccc(F)cc2)c1-n1cccc1,70% (inactive)
23,Cn1c(C(O)c2ccccc2)n[nH]c1=S (configuration not stated),93% (inactive)
